Screening data deposited in PubChem by National Center for Advancing Translational Sciences (NCATS).
Sm TGR inh: blocks Schistosoma mansoni thioredoxin glutathione reductase | Q962Y6 | 3% of 360,000 active | purified TGR, DTNB reduction, TNB absorbance 405 nm | Potency, µM (top dose mostly 114 µM), for the others: top-dose activity change, negative = inhibition, usual class: inhibitors | AID 485364; further: potency means the concentration at half of the fitted maximal effect; on the % scale 0 is the no-effect control and ±100 the full control effect; nearly all actives have a fitted effect of over 60% in size
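Kinetic colorimetric format: TGR-catalysed, NADPH-driven DTNB reduction monitored via TNB absorbance. Enzyme dispensed at 20 nM; compound exposure 15 min at room temperature before reaction start.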
Shiga toxin inh: blocks Shiga toxin action in Vero cells | Vero cells, Shiga toxin protein synthesis inhibition reporter | inhibition, % at 38.7 µM | 9.2% of 290,000 active; in the data active means inhibition mostly above about 28%, no sharp cut-off; inactive means mostly below about 43%; further: 0% is about no effect
Giardia FBPA inh: Giardia lamblia aldolase inhibition; 0.71% of 290,000 active; AID 2451; purified Giardia FBPA; Potency, µM (doses to about 59.6 µM), for inactives: top-dose activity, negative = inhibition, actives largely listed as inhibitors; A8B2U2; further: potency means the concentration at half of the fitted maximal effect; on the % scale 0 is the no-effect control and ±100 the full control effect; nearly all actives have a fitted effect of over 55% in size
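Giardia FBPA (40 nM reagent) was preincubated 10 min at RT with compound (up to 57.5 uM final), then substrate plus GAPDH/TPI/NAD/arsenate coupling system with diaphorase/resazurin was added; resorufin fluorescence (525/598 nm) was read after 20 min.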
TbPYK inhibitor: blocks Trypanosoma brucei pyruvate kinase; Q57TT1; TbPYK enzyme, Kinase-Glo Plus ATP luminescence, 45 min; Potency, µM (top dose mostly 76.8 µM), for inactives: at the highest dose activity, negative = inhibition, actives largely listed as inhibitors; 0.12% of 410,000 active; AID 624173; further: potency means the concentration at half of the fitted maximal effect; on the % scale 0 is the no-effect control and ±100 the full control effect; nearly all actives have a fitted effect of over 50% in size
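ADP (130 uM final) triggers the TbPYK reaction after compound addition; incubation is 45 min at room temperature. Kinase-Glo Plus is then added and luminescence imaged. Normalized data are fitted to concentration-effect curves.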
Cycloheximide cs: counter-screen for Shiga toxin inhibitors: cycloheximide protein synthesis inhibition | cell reporter, cycloheximide protein synthesis inhibition counterscreen | 12% of 300,000 active | max response, %; in the data active means max response mostly above about 13%, no sharp cut-off; inactive means mostly below about 14%; further: read at 38.3 µM for the half of the compounds with a filed dose; 0% is about no effect
LmPK inh: inhibitors of Leishmania mexicana pyruvate kinase | purified LmPK, Kinase-Glo ATP luminescence, 1 h | Potency, µM (titrated, usually from 57.5 µM), for the others: top-dose activity change, negative = inhibition, most hits filed as inhibitors | 0.37% of 290,000 active | AID 1721; further: potency means the concentration at half of the fitted maximal effect; on the % scale 0 is the no-effect control and ±100 the full control effect
Target sequence (Q27686 whole entry, looked up): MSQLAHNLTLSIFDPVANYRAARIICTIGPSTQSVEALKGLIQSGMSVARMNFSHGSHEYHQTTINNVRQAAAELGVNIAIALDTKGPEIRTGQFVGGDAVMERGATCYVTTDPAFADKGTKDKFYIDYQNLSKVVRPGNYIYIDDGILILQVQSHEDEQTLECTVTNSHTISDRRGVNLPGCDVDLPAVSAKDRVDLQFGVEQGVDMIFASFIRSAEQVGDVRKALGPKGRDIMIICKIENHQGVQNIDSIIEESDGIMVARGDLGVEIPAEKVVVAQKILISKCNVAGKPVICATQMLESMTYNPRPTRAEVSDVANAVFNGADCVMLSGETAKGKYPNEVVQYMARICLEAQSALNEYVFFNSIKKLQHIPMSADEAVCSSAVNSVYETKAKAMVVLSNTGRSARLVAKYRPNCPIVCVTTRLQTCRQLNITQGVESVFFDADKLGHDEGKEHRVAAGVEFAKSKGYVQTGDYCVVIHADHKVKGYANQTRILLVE
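Pyruvate kinase activity monitored as ATP production (luciferase luminescence). Conditions: 0.1 nM enzyme, 0.5 mM PEP, 0.1 mM ADP, 1 h, RT; normalized against uninhibited and no-enzyme wells.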
Active calls of the source: *; ? = inconclusive; · = not tested or not shown; + = active, no number; [ ] = dose if it differs, or a comment. The entries come from a sample that favours hits as a whole. Unless noted, the call rests on the fitted dose curve; in most records, active means well fitted curve in the direction sought with a large enough effect; inconclusive means small, poorly fitted or top-dose-only effect, or another doubt; inactive means no such curve, though single readings can be large; an effect the other way counts as inactive or inconclusive.

SMILES	Sm TGR inh	Shiga toxin inh	Giardia FBPA inh	TbPYK inhibitor	Cycloheximide cs	LmPK inh
COc1ccc(C(=O)c2ccc(C)cc2)c(OC)c1OC	·	·	·	-1%	·	·
CC(=O)Nc1cccc(C(=O)NCCc2ccco2)c1	-1%	78*	-1%	0%	26*	-12%
CSc1cccc(NC(=S)NC(=O)c2cccnc2)c1	?	12	?	0%	10	5%
COC(=O)c1ccc(CSC2=NCCS2)cc1	5%	79*	3%	-2%	61*	-6%
Nc1cc(N)nc(SCC(=O)Nc2ccc3c(c2)OCO3)n1	8%	-1	-2%	-2%	6	1%
NC(Cc1c[nH]c2ccc(OCc3ccccc3)cc12)C(=O)O (configuration not stated)	11µM*	13	-16%	-5%	4	-8%
CCOc1ccc(C(=O)NC(=S)Nc2cccnc2)cc1	-3%	0	?	-3%	30*	-4%
O=C(Cc1ccc(Br)cc1)NCc1ccccc1	-3%	22	14%	-16%	19*	-2%
O=C1CC(c2ccco2)CC(O)=C1C=Nc1ccc(Br)cc1 (configuration not stated)	?	-5	0%	-6%	11	1%
O=C(N/N=C/c1cc2c(cc1Br)OCO2)c1ccccn1	-3%	55*	-5%	-6%	43*	?
CCN(CCn1cccn1)C(=O)c1cc(COc2ccc(F)cc2Cl)on1	·	32	7%	1%	11	-1%
c1ccc(CSc2ccc(-c3cccs3)nn2)cc1	-12%	40*	1%	-12%	31*	-5%
Cc1cc2n(n1)SC(Nc1ccc(F)c(Cl)c1)N2 (configuration not stated)	8.9µM*	+	?	-10%	32*	4%
Cc1cccc(CNc2ccc(S(=O)(=O)N3CCCCC3)cc2)c1	3%	·	·	-16%	·	·
O=C(Cc1ccccc1)Nc1ccccc1C(=O)O	2%	76*	-9%	-9%	35*	0%
O=C(Nc1ccccc1)c1ccncc1	0%	-1	3%	-5%	-3	-4%
CC(=O)c1cccc(NC(=O)CCOc2ccccc2)c1	-33%	51*	1%	-1%	25*	-6%
COc1cccc(C(=O)NNC2OC(CO)C(O)C2O)c1 (configuration not stated)	30%	69*	0%	2%	31*	0%
Cc1cc(N/N=C/c2ccc(N(C)C)cc2)nc(NCc2ccccc2)n1	-2%	15	4%	1%	-2	3%
CCN(CC(=O)Nc1ccc(OC)cc1)C(=O)CSCc1c(C)noc1C	3%	·	·	-6%	·	·
COCCNC(=O)C1(C)CCN(Cc2ccc(C(C)C)cc2)C1 (configuration not stated)	·	·	·	-1%	·	·
Cc1ccc(N=CC2=C(O)CC(c3ccco3)CC2=O)cc1 (configuration not stated)	-33%	41	0%	7%	21*	-6%
COc1ccc2cc(Br)ccc2c1CC(=O)N(C)C	·	3	-1%	2%	-3	2%
COC(=O)c1c(C)nc(C)c(C(=O)OC)c1-c1ccccc1[N+](=O)[O-]	·	1	4%	·	-6	·
CCCCNC(=O)Nc1ccc(C2SCCS2)cc1	7%	86*	-14%	2%	47*	5%
SMILES	Sm TGR inh	Shiga toxin inh	Giardia FBPA inh	TbPYK inhibitor	Cycloheximide cs	LmPK inh
CS(=O)(=O)c1ccc2nc(NC(=O)C3CCCO3)sc2c1 (configuration not stated)	12%	32	0%	-14%	1	3%
Cc1ccnc(NC2CCCCC2)c1	-2%	109*	-29%	-1%	31*	-4%
Cc1ccc(O)c(C(=O)CC(=O)c2ccccc2Cl)c1	·	81*	1%	7%	38*	2%
CCc1ccc(NC(=O)N(CCN2CCOCC2)Cc2ccc3c(c2)CCCN3CC)cc1	-4%	37	?	-9%	25*	1%
O=c1[nH]c(CSc2ccccn2)nc2c1oc1ccccc12	-2%	91*	-8%	-2%	49*	-10%
CCOC(=O)C1CCN(C(=O)C(CCSC)NC(=O)c2ccccc2OC)CC1 (configuration not stated)	-5%	·	·	7%	·	·
Cc1ccc2c(c1)cc1c(=O)[nH]ncn12	-13%	88*	2%	12%	8	-2%
Cc1ccc2c(c1)N(CC(=O)NCc1cccc(Cl)c1)C(=O)c1cccnc1O2	-23%	·	·	-8%	·	·
COc1cccc(NC(=O)C2COc3ccccc3O2)c1 (configuration not stated)	2%	·	12%	-7%	60*	10%
CCOC(=O)C1(C)CCN1C(=O)c1oc2ccccc2c1C (configuration not stated)	·	·	·	-7%	·	·
Cc1ccc(C)c(Nc2nc3ccccc3[nH]2)c1	·	·	·	-3%	·	·
Oc1cccc(Nc2cc(-c3ccccc3)ncn2)c1	-5%	·	·	4%	·	·
O=C(COc1ccc(F)cc1)Nc1nnc(SCc2cc(=O)n3ccccc3n2)s1	0%	·	·	-3%	·	·
O=C(Nc1ccc(NC(=O)c2cccs2)cc1)c1cccnc1	-2%	-2	5%	3%	2	2%
COc1ccccc1C(=O)Nc1cccc(NC(=O)c2ccccc2C)c1	4%	6	5%	-13%	3	4%
CC(NNC(=S)N1CCN(c2ccccn2)CC1)c1nccc2ccccc12 (configuration not stated)	·	·	·	-31%	·	·
CCCCCCN1C[C@H](n2cc(C3CC3)nn2)[C@@H](O)C[C@@H]1c1ccc(OC)cc1	·	·	·	0%	·	·
COC(=O)N/N=C/c1cc(OC)c(O)c([N+](=O)[O-])c1	6%	77*	-12%	-13%	92*	-7%
COc1cccc(/C=N/NC(=O)C(C)n2nc(C)c([N+](=O)[O-])c2C)c1O (configuration not stated)	-9%	31	?	2%	35*	-9%
O=c1oc2ccccc2cc1NCc1ccccc1O	1%	123*	-10%	-2%	55*	-3%
CCOC(=O)N1CCC(Nc2c(-c3ccccc3)c(=O)c2=O)CC1	45µM*	-12	1%	5%	-3	-2%
CCn1cnc2c(cnn2-c2ccccc2)c1=O	10%	84	7%	3%	27	-4%
CCOc1cc(/C=C(\C#N)C(=O)Nc2ccccc2C(=O)O)ccc1OC(=O)c1ccc(C)cc1	-30%	-15	-5%	-3%	-2	-11%
CC12COC3(C(=O)NCCc4ccccc4)CC1CCC32C (configuration not stated)	-2%	56*	3%	-6%	50*	0%
